We go through 37 compounds from PubChem BioAssay (NCATS).

Results filed as inconclusive are left out. The source made the active and inactive calls. Calls follow the shape of the dose curve; as a rule, active = well fitted cell-killing curve with a large enough effect; inconclusive = small, poorly fitted or top-dose-only effect, or effect the other way; inactive = no such curve, though single readings can be large or run the other way.
Potency is read from the fitted curve at half-maximal effect.

The assay is described as follows: Quantitative High-Throughput drug screen in 47 multiple myeloma cell lines against the NCATS MIPE library collection: OPM2_DSMZ cell viability assay (AID 1919872). Also: nearly all actives have a fitted effect of over 30% in size. The conditions noted are these: OPM2 myeloma viability, CellTiter-Glo ATP luminescence, 48 h; series mostly up to 45.8 µM; viability (% of DMSO): at the top concentration. An outline of the steps: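 Primary qHTS used for cherry-picking: cells at 500/well, library compounds for 48 h (37C, 5% CO2), luminescent ATP assay.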
Background: ATP-based viability assays read luminescence as a measure of living cells.
With `O=S(=O)(c1cccc2cnccc12)N1CCCNCC1`, the “viability (% of DMSO)” value was 105% (inactive).

With `Oc1c(Cl)cc(Cl)c2cccnc12`, the Potency is 26.4 µM (active).

For `Nc1nc(=S)c2[nH]cnc2[nH]1`, the Potency was 3.72 µM (active).

As to `CN(C)CCc1c[nH]c2ccc(C[C@H]3COC(=O)N3)cc12`, the “viability (% of DMSO)” value is 94% (inactive).

Regarding `CCc1cc(C(N)=S)ccn1`, the “viability (% of DMSO)” value is 110% (inactive).

As for `C1CCC(C(CC2CCCCN2)C2CCCCC2)CC1` (configuration not stated), the Potency was 23.5 µM (active).

For `CC(C)(C)NC(=O)[C@H]1CC[C@H]2[C@@H]3CC[C@H]4NC(=O)C=C[C@]4(C)[C@H]3CC[C@]12C`, the “viability (% of DMSO)” value is 104% (inactive).

On to `CCN(C)C(=O)Oc1cccc([C@H](C)N(C)C)c1`, for which the “viability (% of DMSO)” value was 97.3% (inactive).

For `COc1c(N2CCNC(C)C2)c(F)cc2c(=O)c(C(=O)O)cn(C3CC3)c12` (configuration not stated), the “viability (% of DMSO)” value was 94.5% (inactive).

`CC(C)(C)C(=O)OCOP(=O)(COCCn1cnc2c(N)ncnc21)OCOC(=O)C(C)(C)C`: the Potency is 23.5 µM (active).

Turning to `CCn1cc(C(=O)O)c(=O)c2cc(F)c(N3CCN(C)CC3)cc21`, the “viability (% of DMSO)” value was 97.9% (inactive).

Turning to `CC(C)OC(=O)OCOP(=O)(CO[C@H](C)Cn1cnc2c(N)ncnc21)OCOC(=O)OC(C)C`, the “viability (% of DMSO)” value was 87% (inactive).

In the case of `CC1=CC(=O)c2ccccc2C1=O`, the Potency was 20.9 µM (active).

On to `CCN(CC)CCn1c(=O)c(Cc2ccc(OC)cc2)nc2ccccc21`, for which the “viability (% of DMSO)” value is 92.2% (inactive).

As to `CN(Cc1cc(Br)cc(Br)c1N)C1CCCCC1`, the “viability (% of DMSO)” value is 81.1% (inactive).

For `COC(c1ccccc1)(c1ccccc1)[C@H](Oc1nc(C)cc(C)n1)C(=O)O`, the “viability (% of DMSO)” value is 108% (inactive).

As to `CCOc1cc(N)c(Cl)cc1C(=O)NCC1CN(Cc2ccc(F)cc2)CCO1` (configuration not stated), the “viability (% of DMSO)” value is 105% (inactive).

`NNC(=O)c1ccncc1`: the “viability (% of DMSO)” value is 98.6% (inactive).

On to `COc1ccc(-c2ccc3cc(C(=O)O)ccc3c2)cc1C12CC3CC(CC(C3)C1)C2`, for which the “viability (% of DMSO)” value is 94.7% (inactive).

As for `Nc1[nH]c(=O)ncc1F`, the “viability (% of DMSO)” value was 113% (inactive).

For the compound `O=C(O)c1cc(=O)[nH]c(=O)[nH]1`, the “viability (% of DMSO)” value is 86% (inactive).

As to `CC1=NN(c2ccccc2)C(=O)C1`, the “viability (% of DMSO)” value was 124% (inactive).

For `COc1cc(NCc2ccc3nc(N)nc(N)c3c2C)cc(OC)c1OC`, the Potency is 18.7 µM (active).

On to `COc1cc([C@@H]2c3cc4c(cc3[C@H](O)[C@H]3COC(=O)[C@H]23)OCO4)cc(OC)c1OC`, for which the “viability (% of DMSO)” value is 4.2% (inactive).

`C#CCN[C@@H]1CCc2ccccc21`: the “viability (% of DMSO)” value is 102% (inactive).

For the compound `CCOC(=O)c1ccc(OC(=O)CCCCCN=C(N)N)cc1`, the “viability (% of DMSO)” value was 109% (inactive).

For the compound `Cn1nnc2c(C(N)=O)ncn2c1=O`, the “viability (% of DMSO)” value was 122% (inactive).

Take `O=C(O)c1cn(C2CC2)c2cc(N3CCNCC3)c(F)cc2c1=O`: the “viability (% of DMSO)” value was 104% (inactive).

Turning to `Cc1nnc(C(=O)NC(C)(C)c2nc(C(=O)NCc3ccc(F)cc3)c(O)c(=O)n2C)o1`, the “viability (% of DMSO)” value was 111% (inactive).

For `NC(=O)c1cccc(N)c1`, the “viability (% of DMSO)” value was 110% (inactive).

Consider `CC(N)C12CC3CC(CC(C3)C1)C2` (configuration not stated), for which the “viability (% of DMSO)” value is 102% (inactive).

As for `C[C@@H](CN1CC(=O)NC(=O)C1)N1CC(=O)NC(=O)C1`, the “viability (% of DMSO)” value was 125% (inactive).

Turning to `NC(=O)c1ccc2[nH]ccc2c1`, the “viability (% of DMSO)” value was 93.1% (inactive).

With `CC1=C(C(=O)O)N2C(=O)[C@@H](NC(=O)C(N)c3ccccc3)[C@H]2SC1` (some centres not stated), the “viability (% of DMSO)” value is 102% (inactive).

With `CCCCS(=N)(=O)CCC(N)C(=O)O` (configuration not stated), the “viability (% of DMSO)” value was 120% (inactive).

As to `Cn1c(=O)c2c(ncn2CC(O)CO)n(C)c1=O` (configuration not stated), the “viability (% of DMSO)” value is 112% (inactive).

For the compound `COC(=O)Nc1nc2ccc(C(=O)c3ccccc3)cc2[nH]1`, the Potency was 1.48 µM (active).
